Among the data in PubChem BioAssay (NCI) are growth values, retold here.

The structures appear in SMILES notation. Values joined by “and” are separate entries in the source; they are usually repeats but may differ in a detail not shown here. Identical values can stand only once. This is part of a sample that, as a whole, favours compounds with a hit. Of some 83,000 tested, about 20% had one in any assay.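 Values shown are percent growth following 48 h exposure of cells in 96-well plates to a single concentration of compound; below 10 was considered active.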 Active and inactive are the calls of the source.

Test systems include NCI-H23 lung; NCI-H226 lung; HOP-62 NSCLC; NCI-H460 lung; HOP-92 NSCLC; NCI-H522 lung; A549/ATCC NSCLC; 786-0 renal; COLO 205 colon.
Test in all cases: NCI-60 one-dose screen, 48 h (100 = growth as untreated, 0 = no growth, -100 = all killed)
The subject of another assay is NCI-H322M lung. As to conditions: 10 µM unless noted.

With `CCNC(=S)n1nc(SC)c(C(=O)OCC)c1N`, the growth is 93.3% (inactive) with NCI-H23 lung (10 µM unless noted); 91.9% (inactive) in the assay with NCI-H226 lung (10 µM unless noted); 91.8% (inactive) in the assay with NCI-H322M lung; 86.7% (inactive) in the assay with HOP-62 NSCLC (10 µM unless noted); 106% (inactive) with NCI-H460 lung (10 µM unless noted); 110% (inactive) in the assay with HOP-92 NSCLC (10 µM unless noted). The growth with NCI-H522 lung (10 µM unless noted) was 89.9% (inactive); in the assay on A549/ATCC NSCLC (10 µM unless noted) it was 107% (inactive); in the assay on 786-0 renal (10 µM unless noted), 98.6% (inactive).
As for `CC(C)(C)CC(N)=O`, the growth with NCI-H23 lung (10 µM unless noted) is 100% (inactive); in the assay with NCI-H226 lung (10 µM unless noted), 95.6% (inactive); in the assay with NCI-H322M lung, 108% (inactive); with HOP-62 NSCLC (10 µM unless noted) it was 89.4% (inactive); in the assay with NCI-H460 lung (10 µM unless noted) it was 103% (inactive); with HOP-92 NSCLC (10 µM unless noted), 104% (inactive). Besides, the growth in the assay on NCI-H522 lung (10 µM unless noted) is 111% (inactive); in the assay on A549/ATCC NSCLC (10 µM unless noted), 97.6% (inactive); in the assay on 786-0 renal (10 µM unless noted), 101% (inactive).
With `CN1C(=O)/C(=C/c2ccc(C(=O)Nc3ncc(Cc4ccccc4Cl)s3)cc2)SC1=S`, the growth in the assay with NCI-H23 lung (10 µM unless noted) is 94.6% (inactive); with NCI-H226 lung (10 µM unless noted), 81.4% (inactive); with NCI-H322M lung, 72.2% (inactive); in the assay on HOP-62 NSCLC (10 µM unless noted), 74.2% (inactive); in the assay on NCI-H460 lung (10 µM unless noted) it was 79.5% (inactive); in the assay with HOP-92 NSCLC (10 µM unless noted), 75.1% (inactive). Moreover, the growth was 64.2% (inactive) in the assay on NCI-H522 lung (10 µM unless noted), 72.2% (inactive) with A549/ATCC NSCLC (10 µM unless noted) and 87.9% (inactive) with 786-0 renal (10 µM unless noted).
As for `O=C(/C=C/c1cccc(Oc2ccc(Cl)cc2)c1)c1ccccc1`, the growth is 90.8% (inactive) in the assay on NCI-H23 lung (10 µM); -57.9% (active) in the assay on NCI-H23 lung (100 µM); 104% (inactive) in the assay with NCI-H226 lung (10 µM); -63.2% (active) in the assay on NCI-H226 lung (100 µM); -73% [100 µM] (active) with NCI-H322M lung; 98.5% (inactive) in the assay on HOP-62 NSCLC (10 µM). The growth was -80.5% (active) in the assay on HOP-62 NSCLC (100 µM); 97.3% (inactive) in the assay with NCI-H460 lung (10 µM); -76.6% (active) in the assay on NCI-H460 lung (100 µM); 111% (inactive) in the assay with HOP-92 NSCLC (10 µM); -90.7% (active) in the assay with HOP-92 NSCLC (100 µM); 89.2% (inactive) in the assay on NCI-H522 lung (10 µM). Besides, the growth is -64.6% (active) with NCI-H522 lung (100 µM); 96.2% (inactive) with A549/ATCC NSCLC (10 µM); -75.7% (active) in the assay with A549/ATCC NSCLC (100 µM); 91.3% (inactive) with 786-0 renal (10 µM); -88.9% (active) in the assay on 786-0 renal (100 µM); 104% (inactive) in the assay with COLO 205 colon (10 µM). The growth with COLO 205 colon (100 µM) is -71% (active).
For the molecule `CCN(CC)CCOc1ccc(/C(=C(\Cl)c2ccccc2)c2ccccc2)cc1`, the growth was 61.2% (inactive) and 81.6% (inactive) in the assay with NCI-H23 lung (10 µM unless noted); 27.6% (inactive) and 49.4% (inactive) in the assay with NCI-H226 lung (10 µM unless noted); 74.8% (inactive) in the assay on NCI-H322M lung; -40% (active) and 61.3% (inactive) in the assay with HOP-62 NSCLC (10 µM unless noted); 5.92% (active) with NCI-H460 lung (10 µM unless noted); 30.6% (inactive) and 83.7% (inactive) in the assay on HOP-92 NSCLC (10 µM unless noted). The growth in the assay with NCI-H522 lung (10 µM unless noted) was 43.9% (inactive) and 98.7% (inactive); with A549/ATCC NSCLC (10 µM unless noted), 84.8% (inactive); in the assay with 786-0 renal (10 µM unless noted) it was -65.1% (active) and 87.8% (inactive).
Regarding `O=C(NNc1ccccc1)C1CCCN1` (stereo not drawn), the growth is 98.8% (inactive) with NCI-H23 lung (10 µM unless noted); 80.9% (inactive) in the assay on NCI-H226 lung (10 µM unless noted); 86% (inactive) with NCI-H322M lung; 76.7% (inactive) in the assay on HOP-62 NSCLC (10 µM unless noted); 99.1% (inactive) in the assay on NCI-H460 lung (10 µM unless noted); 108% (inactive) with HOP-92 NSCLC (10 µM unless noted). Moreover, the results for the growth in the assay on NCI-H522 lung (10 µM unless noted), in the assay on A549/ATCC NSCLC (10 µM unless noted) and with 786-0 renal (10 µM unless noted) were 52.2% (inactive), 75.9% (inactive) and 89.2% (inactive), respectively.
On to `COc1ccc(C(=O)/C=C/c2ccc(OCc3cccc(C(F)(F)F)c3)c(OC)c2)cc1OC`, for which the growth in the assay on NCI-H23 lung (10 µM) is 69.9% (inactive); in the assay on NCI-H23 lung (100 µM), 11.1% (inactive); with NCI-H226 lung (10 µM), 81.4% (inactive); in the assay on NCI-H226 lung (100 µM) it was -12.8% (active); with NCI-H322M lung it was 11.7% [100 µM] (inactive); with HOP-62 NSCLC (10 µM) it was 111% (inactive). Moreover, the growth in the assay with HOP-62 NSCLC (100 µM) was 5.03% (active); in the assay on NCI-H460 lung (10 µM), 78.9% (inactive); with NCI-H460 lung (100 µM), 6.09% (active); in the assay on HOP-92 NSCLC (10 µM), 79.4% (inactive); in the assay with HOP-92 NSCLC (100 µM) it was -17.4% (active); in the assay on NCI-H522 lung (10 µM), 53.8% (inactive). The growth was -18.5% (active) in the assay on NCI-H522 lung (100 µM); 73.1% (inactive) in the assay with A549/ATCC NSCLC (10 µM); 14.9% (inactive) in the assay on A549/ATCC NSCLC (100 µM); 122% (inactive) with 786-0 renal (10 µM); -3.87% (active) in the assay with 786-0 renal (100 µM); 103% (inactive) in the assay with COLO 205 colon (10 µM). In addition, the growth in the assay on COLO 205 colon (100 µM) is 23.2% (inactive).
For `O=C1/C(=C/c2cn(-c3ccccc3)nc2-c2ccccc2)SC(=S)N1c1ccccc1`, the growth is 95% (inactive) in the assay on NCI-H23 lung (10 µM unless noted); 96.2% (inactive) in the assay with NCI-H226 lung (10 µM unless noted); 99.2% (inactive) in the assay on NCI-H322M lung; 100% (inactive) with HOP-62 NSCLC (10 µM unless noted); 107% (inactive) in the assay on NCI-H460 lung (10 µM unless noted); 33.6% (inactive) in the assay with HOP-92 NSCLC (10 µM unless noted). Also, the growth in the assay on NCI-H522 lung (10 µM unless noted) was 91.3% (inactive); with A549/ATCC NSCLC (10 µM unless noted), 105% (inactive); with 786-0 renal (10 µM unless noted), 105% (inactive).
For `CCC(=C(c1ccc(OCCCN(C)C)cc1)c1ccc(OCCCN(C)C)cc1)c1ccc(Cl)cc1`, the growth with NCI-H23 lung (10 µM unless noted) is -80% (active); in the assay with NCI-H226 lung (10 µM unless noted), -66.8% (active); with NCI-H322M lung, -96.8% (active); with HOP-62 NSCLC (10 µM unless noted) it was -78% (active); in the assay on NCI-H460 lung (10 µM unless noted) it was -71.1% (active); in the assay on HOP-92 NSCLC (10 µM unless noted) it was -80% (active). Moreover, the growth in the assay with NCI-H522 lung (10 µM unless noted) is -66.5% (active); in the assay on A549/ATCC NSCLC (10 µM unless noted) it was -69.9% (active); in the assay with 786-0 renal (10 µM unless noted), -86.8% (active).
Turning to `CCNC(=O)Oc1ccc(/C(=C(/C)Cc2ccc(OC)cc2)c2ccc(OCCN(CC)CC)cc2)cc1`, the growth is 78.2% (inactive) in the assay on NCI-H23 lung (10 µM unless noted); 91.9% (inactive) in the assay with NCI-H226 lung (10 µM unless noted); 76.9% (inactive) with NCI-H322M lung; 76.3% (inactive) in the assay on HOP-62 NSCLC (10 µM unless noted); 13.5% (inactive) in the assay with NCI-H460 lung (10 µM unless noted); 43.3% (inactive) in the assay with HOP-92 NSCLC (10 µM unless noted). Also, the growth with NCI-H522 lung (10 µM unless noted) was 58.1% (inactive); in the assay on A549/ATCC NSCLC (10 µM unless noted), 51.7% (inactive); in the assay with 786-0 renal (10 µM unless noted), 53.8% (inactive).
With `N=C(N)c1ccc(-c2ccc(-c3ccc(Cl)c(Cl)c3)s2)cc1`, the growth was 63.1% (inactive) in the assay with NCI-H23 lung (10 µM unless noted); 98.9% (inactive) with NCI-H226 lung (10 µM unless noted); -3.21% (active) with NCI-H322M lung; 40.8% (inactive) in the assay with HOP-62 NSCLC (10 µM unless noted); -58.7% (active) in the assay on NCI-H460 lung (10 µM unless noted); 74.4% (inactive) in the assay on HOP-92 NSCLC (10 µM unless noted). Moreover, the values for the growth with NCI-H522 lung (10 µM unless noted), with A549/ATCC NSCLC (10 µM unless noted) and in the assay on 786-0 renal (10 µM unless noted) were -38.4% (active), -51.9% (active) and -3.47% (active), respectively.
In the case of `CC(=O)/C=C/c1ccc(N(C)Cc2ccc(C(C)(C)C)cc2)cc1`, the growth is 75.5% (inactive) in the assay with NCI-H23 lung (10 µM); -10.1% (active) in the assay on NCI-H23 lung (100 µM); 85.1% (inactive) with NCI-H226 lung (10 µM); -82.3% (active) in the assay with NCI-H226 lung (100 µM); -64.5% [100 µM] (active) with NCI-H322M lung; 97.6% (inactive) with HOP-62 NSCLC (10 µM). The growth was -34.8% (active) in the assay on HOP-62 NSCLC (100 µM); 96.9% (inactive) in the assay on NCI-H460 lung (10 µM); -63.7% (active) in the assay on NCI-H460 lung (100 µM); 77.3% (inactive) in the assay on HOP-92 NSCLC (10 µM); -92.6% (active) with HOP-92 NSCLC (100 µM); 77.1% (inactive) in the assay with NCI-H522 lung (10 µM). For the same molecule, the growth is -76.4% (active) in the assay on NCI-H522 lung (100 µM); 89.6% (inactive) with A549/ATCC NSCLC (10 µM); -48.6% (active) in the assay with A549/ATCC NSCLC (100 µM); 97.3% (inactive) in the assay with 786-0 renal (10 µM); -75% (active) in the assay on 786-0 renal (100 µM); 113% (inactive) with COLO 205 colon (10 µM). Moreover, the growth with COLO 205 colon (100 µM) is -72% (active).
